The values below come from PubChem BioAssay.

The structures appear in SMILES notation. Calls of active or inactive are those of the source.

Test [1] in a line: small molecules captured by biotinylated probe aFSTL3 – biochemical, small-molecule microarray, fluorescence 635/667, stem cell growth factor project, primary screen (AID 1064).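 Note: measures binding of the biotinylated anti-FSTL3 antibody to printed compounds.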 The following applies: higher = more signal.
Test [2] is described as follows: binders from COS7 lysate, DM2A8 probe, primary screen, torsin A project, cell lysate, small-molecule microarray, fluorescence 635/667 (AID 1065). Particulars: higher = more signal, COS7 lysate expressing mutant human TOR1A.
A short description of test [3]: small molecules captured by biotinylated probe aFGF2 – biochemical, small-molecule microarray, fluorescence 635/667, stem cell growth factor project, primary screen (AID 1067).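 Note: measures binding of biotinylated aFGF2 protein to printed compounds on slides; z-score merges feature fluorescence and signal-to-noise across triplicate slides.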 The following applies: higher = more signal.
Test [4] can be described thus: small molecules captured by biotinylated probe aFGF10 – biochemical, small-molecule microarray, fluorescence 635/667, stem cell growth factor project, primary screen (AID 1071).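 Note: score merges 667 nm spot intensity and signal to noise from triplicate slides.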 Particulars: higher = more signal.
For test [5], the target named is Neurogenic locus notch homolog protein 2 (Homo sapiens) (UniProt Q04721). Put plainly: small molecules binding Notch2 protein – biochemical, small-molecule microarray, 635 nm fluorescence, stem cell growth factors, primary screen (AID 1073). The following applies: higher = more signal.
Chain of Neurogenic locus notch homolog protein 2 (Homo sapiens) (Q04721 whole entry, looked up, canonical isoform): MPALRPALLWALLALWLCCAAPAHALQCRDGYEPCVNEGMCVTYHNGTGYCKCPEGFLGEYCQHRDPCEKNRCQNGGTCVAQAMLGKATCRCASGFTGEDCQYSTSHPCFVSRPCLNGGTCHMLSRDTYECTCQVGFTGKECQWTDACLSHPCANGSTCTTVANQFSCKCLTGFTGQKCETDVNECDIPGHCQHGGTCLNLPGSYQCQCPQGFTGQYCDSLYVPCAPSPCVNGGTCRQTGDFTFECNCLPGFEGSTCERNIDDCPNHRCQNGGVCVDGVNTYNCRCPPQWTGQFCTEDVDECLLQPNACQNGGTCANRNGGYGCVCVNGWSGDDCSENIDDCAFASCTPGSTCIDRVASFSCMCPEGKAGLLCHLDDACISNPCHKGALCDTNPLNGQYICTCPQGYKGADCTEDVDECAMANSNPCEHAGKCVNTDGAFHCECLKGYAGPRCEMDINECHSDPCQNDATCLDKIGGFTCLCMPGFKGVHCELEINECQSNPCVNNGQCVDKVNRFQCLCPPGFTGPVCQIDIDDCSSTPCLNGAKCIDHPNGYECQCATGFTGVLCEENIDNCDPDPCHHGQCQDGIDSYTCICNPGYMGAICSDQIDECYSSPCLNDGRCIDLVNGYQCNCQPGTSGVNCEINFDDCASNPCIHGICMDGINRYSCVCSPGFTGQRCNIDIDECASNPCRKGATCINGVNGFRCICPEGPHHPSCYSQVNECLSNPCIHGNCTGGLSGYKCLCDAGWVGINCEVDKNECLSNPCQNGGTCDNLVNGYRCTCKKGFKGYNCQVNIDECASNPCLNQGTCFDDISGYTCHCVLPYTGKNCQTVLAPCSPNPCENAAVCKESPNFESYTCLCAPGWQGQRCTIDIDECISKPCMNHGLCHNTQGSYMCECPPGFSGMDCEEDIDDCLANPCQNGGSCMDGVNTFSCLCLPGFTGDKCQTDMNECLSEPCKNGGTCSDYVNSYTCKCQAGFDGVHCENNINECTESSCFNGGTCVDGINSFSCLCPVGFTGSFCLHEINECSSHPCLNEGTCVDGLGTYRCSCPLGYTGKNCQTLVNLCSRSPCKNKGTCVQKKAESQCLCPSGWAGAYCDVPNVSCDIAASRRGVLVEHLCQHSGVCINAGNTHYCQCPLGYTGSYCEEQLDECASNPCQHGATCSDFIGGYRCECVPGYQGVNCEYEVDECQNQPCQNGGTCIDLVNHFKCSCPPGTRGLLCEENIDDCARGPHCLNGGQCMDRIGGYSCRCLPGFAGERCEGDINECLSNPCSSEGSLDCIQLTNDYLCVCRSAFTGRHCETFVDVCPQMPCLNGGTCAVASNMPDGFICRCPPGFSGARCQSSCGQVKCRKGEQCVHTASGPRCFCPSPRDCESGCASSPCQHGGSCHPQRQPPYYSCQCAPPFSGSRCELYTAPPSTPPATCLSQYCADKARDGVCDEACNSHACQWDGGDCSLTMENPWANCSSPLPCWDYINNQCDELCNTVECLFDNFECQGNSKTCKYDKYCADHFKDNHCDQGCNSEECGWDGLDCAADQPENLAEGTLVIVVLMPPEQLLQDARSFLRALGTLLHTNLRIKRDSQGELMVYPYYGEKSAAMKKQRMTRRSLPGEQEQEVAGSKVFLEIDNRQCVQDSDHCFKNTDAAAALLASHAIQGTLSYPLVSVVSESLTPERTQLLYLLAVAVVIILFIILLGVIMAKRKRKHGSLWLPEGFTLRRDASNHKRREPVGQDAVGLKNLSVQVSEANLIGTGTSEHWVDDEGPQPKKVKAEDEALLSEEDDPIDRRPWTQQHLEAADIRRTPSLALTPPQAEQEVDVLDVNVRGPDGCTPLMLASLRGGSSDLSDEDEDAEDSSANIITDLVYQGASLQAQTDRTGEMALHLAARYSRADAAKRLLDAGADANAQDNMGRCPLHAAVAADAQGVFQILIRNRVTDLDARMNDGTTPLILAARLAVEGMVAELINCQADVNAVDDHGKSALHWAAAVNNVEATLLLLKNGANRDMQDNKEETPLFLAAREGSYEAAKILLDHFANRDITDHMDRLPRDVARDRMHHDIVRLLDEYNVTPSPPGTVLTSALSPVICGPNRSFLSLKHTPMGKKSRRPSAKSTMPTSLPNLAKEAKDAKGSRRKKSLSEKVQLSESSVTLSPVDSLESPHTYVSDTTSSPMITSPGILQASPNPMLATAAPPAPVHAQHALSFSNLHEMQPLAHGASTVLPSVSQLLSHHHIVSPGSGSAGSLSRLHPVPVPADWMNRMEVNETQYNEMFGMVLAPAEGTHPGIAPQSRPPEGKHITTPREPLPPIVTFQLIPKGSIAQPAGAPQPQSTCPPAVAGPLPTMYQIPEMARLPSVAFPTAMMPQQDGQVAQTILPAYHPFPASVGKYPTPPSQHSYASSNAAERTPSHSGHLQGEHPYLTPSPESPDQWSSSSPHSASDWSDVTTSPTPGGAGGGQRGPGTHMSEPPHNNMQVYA
For test [6], the target named is Pro-neuregulin-1, membrane-bound isoform (Homo sapiens) (UniProt Q02297). Put plainly: small molecules binding neuregulin-1 protein – biochemical, small-molecule microarray, fluorescence 635/667, psychiatric disease protein project, primary screen (AID 1075).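 Note: score combines 667 nm spot fluorescence with signal to noise.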 Particulars: NRG1 binding, 635 nm fluorescence, higher = more signal.
Test [7] relates to Neuregulin-1 EGF-like domain. Kind of test: small molecules binding NRG1 EGF domain – biochemical, small-molecule microarray, 635 nm fluorescence, primary screen (AID 1081).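 Note: binding of the protein to compounds printed on small-molecule microarray slides.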 Particulars: higher = more signal.
Test [8] is described as follows: FRG1 expression reporter modulators in myotubes – cell-based, C2C12 myotubes, firefly/Renilla luciferase, luminescence, FRG1 inhibition for FSHD, primary screen (AID 1084). Particulars: FRG1 promoter luciferase, higher = more signal, called active from +8 up or from −8 down.
Test [9] in a line: small molecules captured by biotinylated probe aFST – biochemical, small-molecule microarray, fluorescence 635/667, stem cell growth factor project, primary screen (AID 1086).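 Note: score merges 667 nm fluorescence with signal-to-noise of each printed compound spot.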 Particulars: higher = more signal.
A short description of test [10]: binders of probe aHhip on microarray, primary screen, stem cell growth factor project, biochemical, small-molecule microarray, fluorescence 635/667 (AID 1087).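 Note: score merges spot fluorescence at 667nm with spot signal to noise ratio.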 The following applies: higher = more signal.
In test [11] the test system is PRMT1 (protein arginine N-methyltransferase 1). Kind of test: small molecules binding arginine methyltransferase PRMT1 – biochemical, small-molecule microarray, 635 nm fluorescence, primary screen (AID 1088).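 Note: binding of Prmt1 protein to compounds spotted on small-molecule microarray slides.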 Particulars: higher = more signal.
A short description of test [12]: growth effects on S. cerevisiae YJM789 – YJM789 clinical isolate, OD600, 24 h, basal, primary screen (AID 1089).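 Note: growth of clinical yeast isolate S. cerevisiae YJM 789 seeded 1000 cells per well; test concentration not given here.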 Particulars: higher = more signal, called active from +8 up or from −8 down.
Test [13] in a line: S. pombe growth modifiers, basal conditions – strain 972, OD600, 24 h, no modulator, primary screen (AID 1090).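 Note: basal condition with compound alone and no growth modifier present; test concentration not given here.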 The following applies: S. pombe 972 growth, higher = more signal, called active from +8 up or from −8 down.
Test [14] can be described thus: budding yeast growth modifiers under rapamycin – strain BY4716, OD600, 96 h, primary screen (AID 1091). Note: test concentration not given here. Particulars: S. cerevisiae BY4716 + rapamycin, higher = more signal, called active from +8 up or from −8 down.
The target in test [15] is Torsin-1A-interacting protein 2 (Homo sapiens) (UniProt Q8NFQ8). Put plainly: small molecules binding lysate-expressed LULL1 – cell lysate, human LULL1 lysate, 635/667 nm fluorescence, primary screen (AID 1092).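 Note: score merges per-feature 667 nm fluorescence with signal-to-noise.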 The following applies: small-molecule microarray, hLULL1 lysate binding, 635 nm fluorescence; higher = more signal.
Test [16] is described as follows: optical density change of DRC41 E. coli – strain DRC41, OD650, 24 h, E. coli filamentation project, primary screen (AID 1093).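 Note: MC1000 strain lacking acrAB efflux and sulA so SOS filamentation is blocked; test concentration not given here.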 Particulars: E. coli DRC41 growth, higher = more signal, called active from +8 up or from −8 down.
Test [17] can be described thus: probe aLefty2 binding to arrayed compounds – biochemical, biotinylated probe, 635/667 nm fluorescence, primary screen (AID 1094).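 Note: score merges spot fluorescence near 667 nm with spot signal-to-noise ratio.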 The following applies: small-molecule microarray, higher = more signal.
Test [18] deals with Noggin (protein binding on small-molecule microarray). Put plainly: small molecules binding Noggin protein – biochemical, 635/667 nm fluorescence, primary screen (AID 1095).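 Note: score merges 667 nm feature fluorescence with signal to noise over triplicate slides.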 The following applies: 635 nm fluorescence, higher = more signal.
In test [19] the target is Neurogenic locus notch homolog protein 3 (Homo sapiens) (UniProt Q9UM47). Put plainly: small molecules binding NOTCH3 protein – biochemical, 635/667 nm fluorescence, primary screen (AID 1096). The following applies: small-molecule microarray, 635 nm fluorescence, higher = more signal.
Chain of Neurogenic locus notch homolog protein 3 (Homo sapiens) (Q9UM47 whole entry, looked up): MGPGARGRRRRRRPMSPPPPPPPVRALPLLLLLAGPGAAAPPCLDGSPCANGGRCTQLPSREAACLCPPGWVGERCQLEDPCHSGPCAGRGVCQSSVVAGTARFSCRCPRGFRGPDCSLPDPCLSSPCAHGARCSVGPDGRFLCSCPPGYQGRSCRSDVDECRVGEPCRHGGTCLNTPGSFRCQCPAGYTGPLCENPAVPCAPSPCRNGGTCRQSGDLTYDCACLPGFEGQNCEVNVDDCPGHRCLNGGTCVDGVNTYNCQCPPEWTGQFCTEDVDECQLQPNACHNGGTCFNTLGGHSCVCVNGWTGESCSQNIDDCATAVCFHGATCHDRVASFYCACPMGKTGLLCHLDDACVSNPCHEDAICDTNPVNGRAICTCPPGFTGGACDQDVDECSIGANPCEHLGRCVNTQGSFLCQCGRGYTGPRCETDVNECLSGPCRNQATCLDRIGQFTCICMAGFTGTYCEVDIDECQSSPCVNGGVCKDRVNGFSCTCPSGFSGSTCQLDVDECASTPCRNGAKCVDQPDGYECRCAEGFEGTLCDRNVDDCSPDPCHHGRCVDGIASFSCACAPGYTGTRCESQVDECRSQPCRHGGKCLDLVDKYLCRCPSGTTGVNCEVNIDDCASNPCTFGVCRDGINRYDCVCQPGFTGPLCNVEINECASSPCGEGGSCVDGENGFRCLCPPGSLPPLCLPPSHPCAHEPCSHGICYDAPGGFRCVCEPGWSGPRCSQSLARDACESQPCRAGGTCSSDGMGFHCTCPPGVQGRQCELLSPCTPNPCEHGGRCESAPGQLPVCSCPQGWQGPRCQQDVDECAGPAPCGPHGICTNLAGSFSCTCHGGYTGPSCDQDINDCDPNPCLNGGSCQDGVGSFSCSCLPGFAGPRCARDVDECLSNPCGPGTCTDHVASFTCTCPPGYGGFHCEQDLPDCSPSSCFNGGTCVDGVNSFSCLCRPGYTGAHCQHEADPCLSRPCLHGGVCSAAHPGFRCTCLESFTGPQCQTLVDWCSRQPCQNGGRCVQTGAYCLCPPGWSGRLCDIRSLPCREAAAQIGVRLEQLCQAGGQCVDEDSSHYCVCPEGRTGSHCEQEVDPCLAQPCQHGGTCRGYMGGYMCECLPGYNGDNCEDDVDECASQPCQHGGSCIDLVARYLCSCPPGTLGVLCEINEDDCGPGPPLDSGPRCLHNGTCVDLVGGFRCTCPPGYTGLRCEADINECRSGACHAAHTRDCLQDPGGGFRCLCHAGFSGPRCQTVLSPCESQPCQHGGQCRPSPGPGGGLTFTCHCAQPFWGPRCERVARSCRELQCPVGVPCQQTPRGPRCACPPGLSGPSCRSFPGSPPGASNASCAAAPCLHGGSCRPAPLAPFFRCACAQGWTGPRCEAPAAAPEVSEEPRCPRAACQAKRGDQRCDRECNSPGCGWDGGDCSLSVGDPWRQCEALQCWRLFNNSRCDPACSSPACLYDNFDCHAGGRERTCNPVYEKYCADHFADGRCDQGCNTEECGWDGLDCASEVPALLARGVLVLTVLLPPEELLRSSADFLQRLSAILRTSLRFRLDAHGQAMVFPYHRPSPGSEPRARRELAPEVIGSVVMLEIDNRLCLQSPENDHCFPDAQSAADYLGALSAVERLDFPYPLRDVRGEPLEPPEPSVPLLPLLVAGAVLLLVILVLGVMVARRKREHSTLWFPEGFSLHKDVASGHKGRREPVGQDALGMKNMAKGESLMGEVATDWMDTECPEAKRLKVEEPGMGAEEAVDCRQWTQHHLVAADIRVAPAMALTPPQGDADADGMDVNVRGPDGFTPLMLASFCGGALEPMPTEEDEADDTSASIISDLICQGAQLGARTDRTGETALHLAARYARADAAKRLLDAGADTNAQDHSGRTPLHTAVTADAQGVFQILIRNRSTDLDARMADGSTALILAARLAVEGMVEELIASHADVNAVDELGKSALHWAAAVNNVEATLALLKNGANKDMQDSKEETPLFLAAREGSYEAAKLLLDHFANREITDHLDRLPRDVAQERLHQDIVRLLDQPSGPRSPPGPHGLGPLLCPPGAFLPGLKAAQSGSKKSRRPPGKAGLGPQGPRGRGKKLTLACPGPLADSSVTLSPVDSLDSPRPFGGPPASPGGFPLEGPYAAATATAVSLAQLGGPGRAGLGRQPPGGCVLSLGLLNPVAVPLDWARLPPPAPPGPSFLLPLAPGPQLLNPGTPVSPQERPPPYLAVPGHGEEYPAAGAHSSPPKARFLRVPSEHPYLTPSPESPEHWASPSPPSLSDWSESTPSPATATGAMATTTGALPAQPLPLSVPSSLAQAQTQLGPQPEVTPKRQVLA
A short description of test [20]: probe aEGFR binding to arrayed compounds – biochemical, biotinylated probe, 635/667 nm fluorescence, primary screen (AID 1097).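 Note: probe is a biotinylated anti-EGFR antibody binding compounds printed on slides; score combines fluorescence near 667 nm and signal to noise of each spot.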 The following applies: small-molecule microarray, higher = more signal.

As for `COc1ccc(O[C@H]2C=C[C@@H](c3ccccc3)O[C@@H]2COC(=O)CCC(C)=NOC(C)CN2CCCCc3nc(C)c(C)cc32)cc1` (stereo not given in full), the composite z-score is 0.614 in test [1]; -0.017 in test [2]; -0.164 in test [3]; -0.102 in test [4]; -0.763 in [5]; -0.0663 in test [6]. Further, the composite z-score in test [7] is 0.106; in test [9] it was -0.62; in [10] it was -0.226; in [11] it was -0.285; in test [15] it was 0.283; in [17], -0.0769. The figures for the composite z-score in test [18], in [19] and in test [20] were 0.294, -1.33 and -0.0614, respectively. Besides, the z-score is 0.766 (inactive) in test [8]; -0.258 (inactive) in test [12]; -1.87 (inactive) in test [13]; -0.889 (inactive) in [14]; 1.14 (inactive) in test [16].
`CC(C)CN1CCc2nc(-c3ccccc3)c3c(c2CC1)CO[C@@H](C)C3`: the composite z-score in [1] is 0.0816; in [2] it was 0.252; in test [3], -0.0594; in test [4], 0.309; in test [5] it was 0.834; in test [6], -0.117. For the same molecule, the composite z-score was 0.132 in test [7]; 0.594 in test [9]; 0.394 in test [10]; -0.36 in [11]; -0.39 in test [15]; 0.061 in test [17]. The composite z-score was determined as 0.364 in test [18], 0.0668 in [19] and 0.0657 in [20]. Also, the z-score in test [8] was -0.867 (inactive); in [12] it was 0.175 (inactive); in test [13], -0.327 (inactive); in test [14] it was -0.378 (inactive); in test [16], 0.102 (inactive).
In the case of `COCCOC(=O)N1C(=O)[C@@]2(c3cc(C#Cc4ccc(OC)cc4)ccc31)[C@H](C(=O)N1CCN(c3ncccn3)CC1)[C@H]1C(=O)O[C@H](c3ccccc3)[C@H](c3ccccc3)N1[C@@H]2c1ccc(OCCO)cc1`, the composite z-score in test [1] was 0.367; in [2], -0.473; in test [3], -0.006; in test [4], 0.3; in [5], 1.35; in test [6], 0.458. The composite z-score in test [7] came to 0.703; in test [9], 0.383; in test [10], 0.28; in test [11] it was 1.55; in test [15], 2.12; in [17], 0.192. Also, the results for the composite z-score in [18], in test [19] and in test [20] were 0.918, 1.11 and 0.232, respectively. The z-score is 0.726 (inactive) in test [8]; 2.04 (inactive) in [12]; 1.46 (inactive) in test [13]; 5.06 (inactive) in test [14]; -0.371 (inactive) in [16].
For the molecule `CCOC(=O)[C@H](Cc1ccccc1)NC(=O)CCC1CC(OC(=O)NCc2ccc3c(c2)OCO3)CC2(CCCC(COC(=O)NCC(c3ccccc3)c3ccccc3)O2)O1` (stereo not given in full), the composite z-score in test [1] is -0.655; in [2], 0.805; in test [3], -0.151; in test [4] it was 0.211; in test [5], 0.883; in test [6] it was 0.716. The composite z-score was 1.03 in test [7]; 0.359 in test [9]; -0.306 in test [10]; 1.16 in [11]; 2.34 in test [15]; -0.0485 in [17]. The values for the composite z-score in test [18], in test [19] and in test [20] were 0.955, 1.06 and -0.157, respectively. The z-score in [8] was 1.26 (inactive); in test [12], 0.668 (inactive); in test [13], 0.9 (inactive); in test [14], 0.687 (inactive); in test [16], 0.454 (inactive).
In the case of `COC(=O)[C@@H]1CC[C@H](C)[C@@H](c2ccc(C)cc2)N1C(=O)c1ccc(C=NOC[C@@H](O)COCc2ccco2)cc1`, the composite z-score is 0.852 in test [1]; 0.239 in test [2]; -0.226 in [3]; -0.58 in test [4]; -1.83 in [5]; -0.96 in test [6]. Also, the composite z-score in test [7] is -1.04; in test [9] it was -0.72; in test [10], -0.137; in [11], -2.07; in test [15], -1.69; in test [17], 0.0179. In addition, the composite z-score was -1.01 in test [18], -3.12 in test [19] and -0.0868 in test [20]. In addition, the z-score is 0.495 (inactive) in test [8]; -1.45 (inactive) in test [12]; 0.165 (inactive) in [13]; -0.71 (inactive) in [14]; 1.47 (inactive) in test [16].
